Source: PubChem BioAssay (National Center for Advancing Translational Sciences (NCATS))
This is a sample that favours compounds with a hit; in the whole collection about 1.8% have one here.
p53ts 39C tox: kills p53ts cells at the nonpermissive temperature; Potency, µM (top dose mostly 46.1 µM), for inactives: at the highest dose activity change, negative = cell killing, most hits filed as cytotoxic; H1299-p53A138V viability at 39C, ATP luminescence, 24 h; 1.5% of 130,000 active; further: on the % scale 0 is the no-effect control and ±100 the full control effect; nearly all actives have a fitted effect of over 55% in size
p53ts 32C kill: p53ts cell cytotoxicity, permissive temperature; H1299-p53A138V at 32C, ATP luminescence viability, 24 h; Potency, µM (series often up to 46.1 µM), for the others: top-dose activity change, negative = cytotoxicity, most hits filed as cytotoxic; 0.93% of 130,000 active;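 further: 0% = DMSO and -100% = full killing by reference compound; nearly all actives have a fitted effect of over 55% in size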
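Cells: H1299 p53ts (A138V), 600/well, pre-incubated 16–30 h at 37C. Cpd up to 46 uM, 24 h, 32C. Readout: ATPlite luminescence, 20 min RT. Normalization: DMSO vs tamoxifen 100 uM. AC50 by Hill equation.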
Imprint erasure: genomic imprint erasure induction; mouse ES Peg3-LacZ reporter, beta-gal luminescence, 40 h; Potency, µM (top dose mostly 60.7 µM), without a hit: at the highest dose activity change, positive = activation, usual class: activators; 0.02% of 110,000 active
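Each well holds 300 Peg3LacZ-Neo (maternal) female ES cells incubated 40 h at 37C, 5% CO2. LacZ is measured by BetaGlo luminescence, with AC50 and maximum efficacy derived from dose-response curves.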
* marks the source's active call; other numbers are inactive results; ? = inconclusive; / = not tested or not shown; ! = not active in a repeat; [ ] = remark or other dose. The call rests on the fitted dose curve; in most records, active means well fitted curve in the direction sought with a large enough effect; inconclusive means small, poorly fitted or top-dose-only effect, or another doubt; inactive means no such curve, though single readings can be large; an effect the other way counts as inactive or inconclusive. Potency means the concentration at half of the fitted maximal effect.

SMILES	p53ts 39C tox	p53ts 32C kill	Imprint erasure
CCOC(=O)C1CCN(c2ncnc3c2nc2n3CCCCC2)CC1	/	-2%	/
Cc1ccc(NC(=O)N2CC3CCCN3c3ccccc32)cc1C (stereo not drawn)	-11%	?	-9%[10.9 µM]
Cc1c(NS(C)(=O)=O)cccc1-c1nc2ccccc2s1	?	?	-34%[10.9 µM]
Cc1nc2c(ccc3nc(NC(=O)c4ccc5c(c4)OCCO5)sc32)s1	3.2µM*	4µM*	-1%
Fc1ccccc1CSc1ncnc2c1oc1ccccc12	13µM*	13µM*	-87%
CC[C@@H](C)[C@H]1O[C@]2(CC[C@@H]1C)C[C@@H]1C[C@@H](C/C=C(\C)[C@@H](O[C@H]3C[C@H](OC)[C@@H](O[C@H]4C[C@H](OC)[C@@H](O)[C@H](C)O4)[C@H](C)O3)[C@@H](C)/C=C/C=C3\CO[C@@H]4[C@H](O)C(C)=C[C@@H](C(=O)O1)[C@]34O)O2	/	/	-33%
O=C(O)CSc1ccc([N+](=O)[O-])cc1[N+](=O)[O-]	4%[9.22 µM]	12%[9.22 µM]	-5%[10.9 µM]
Cc1cccc(C)c1OCCCn1c(CCNC(=O)C2CCCCC2)nc2ccccc21	16µM*	?	-17%[10.9 µM]
CC(=O)Nc1cccc(-n2cc3c(c2-c2ccccc2Cl)c(=O)n(C)c(=O)n3C)c1	-10%	6%	-8%[10.9 µM]
Cc1ccc(-n2ncc3c(N(CCO)Cc4ccccc4)ncnc32)cc1	?	-17%	-10%[10.9 µM]
COC(=O)c1ccc2c(=O)n(CCCCCC(=O)N3CCN(c4cc(Cl)ccc4C)CC3)c(=O)[nH]c2c1	4µM*	6.3µM*	-11%[10.9 µM]
c1cncc(-c2nnc(-c3cccs3)o2)c1	4%	-2%	-47%
C[C@H](O/N=C1/[C@H]2O[C@@H]2[C@@H](O)[C@H]2[C@H]1CCn1c(=O)n(-c3ccccc3)c(=O)n12)c1cn([C@H](CO)Cc2ccccc2)nn1	4%[9.22 µM]	7%[9.22 µM]	/
COc1ccc(S(=O)(=O)Nc2cccc(-c3ccc(N4CCC(C)CC4)nn3)c2)cc1OC	2.5µM*	3.2µM*	-16%[10.9 µM]
NS(=O)(=O)c1ccc(NC(=O)CCn2c(=O)oc3ccccc32)cc1	0%	3%	-8%[10.9 µM]
Cc1ccc(CN2C(=O)C(=O)c3cc(Br)cc(C)c32)cc1	10µM*	?	-23%[10.9 µM]
Cc1ccccc1CNC(=O)c1ccc(Cn2c(SCc3ccccc3)nc3cccnc32)cc1	/	9%	/
O=c1ccnc(SCc2ccc(Cl)cc2)[nH]1	7%[9.22 µM]	-8%[9.22 µM]	-17%[10.9 µM]
CCC(=O)Nc1cccc(OCc2cc(=O)n3cc(C)ccc3n2)c1	?	?	-9%[10.9 µM]
CCCC(=O)Nc1cccc(-c2nc3ccccc3o2)c1	5%	2%	-14%
O=C(N/N=C/c1c[nH]c2ccccc12)c1cc(-c2ccc3ccccc3c2)n[nH]1	16µM*	?	/
CCCCCCCCCCCCC[N+](C)(C)Cc1ccccc1	13µM*	16µM*	-40%
Cc1c(Cl)cccc1-n1nnc(-c2nc(-c3ccc4c(c3)OCO4)no2)c1C	-12%	-5%	-5%[10.9 µM]
COc1cccc(N2CCN(S(=O)(=O)c3ccc(-c4ccno4)cc3OC)CC2)c1	-25%	4%	7%[10.9 µM]
C[C@@]12C=CC(=O)C=C1CC[C@H]1[C@H]3CC[C@](O)(C(=O)CO)[C@]3(C)CC(=O)[C@@H]12	19%[20.6 µM]	3%[20.6 µM]	-18%[16.8 µM]
SMILES	p53ts 39C tox	p53ts 32C kill	Imprint erasure
O=C(Nc1ccccc1C(F)(F)F)c1cc2nc(-c3ccccc3)cc(-c3ccccc3)n2n1	16%	5%	-9%[10.9 µM]
COc1ccccc1-c1cc(C(F)(F)F)nc(S(=O)(=O)CCCC(=O)Nc2cc(Br)ccc2O)n1	?	20µM*	-17%[10.9 µM]
CC(=O)c1c(C)[nH]c(C(=O)Nc2ccc(C)cn2)c1C	5µM*	2.5µM*	-79%
CCOc1ccc(-c2cc(C(=O)NCCCOC)c3c(-c4ccc(CC)cc4)[nH]nc3n2)cc1	-6%	-5%	-6%[10.9 µM]
Cc1cccc(C)c1OC[C@@H](N)C(C)C	-6%	-14%	/
CCC(Cc1ccccc1)NC(=O)Cn1ncc2c3ccccc3n(Cc3ccccc3)c2c1=O (stereo not drawn)	?	-20%	-11%[10.9 µM]
COc1ncc2nc(-c3ccc(F)cc3)c(=O)n(Cc3cccs3)c2n1	-2%	-5%	7%
CCn1c(C)nc2cc(C(=O)OC(C(F)(F)C(F)F)C(F)(F)C(F)F)ccc21	-26%	-10%	-13%
COc1ccc(NC(=O)Cn2c(=O)n(-c3ccc(CC(=O)NCC4CCCO4)cc3)c(=O)c3ccccc32)c(OC)c1 (stereo not drawn)	-6%	-28%	6%[10.9 µM]
O=C(NCCc1cccs1)c1ccc(Cn2c(SCc3ccc(F)cc3)nc3cccnc32)cc1	16µM*	13µM*	-13%[10.9 µM]
CCCCN(CCCC)S(=O)(=O)c1ccc(C(=O)Nc2nnc(COC)o2)cc1	10µM*	-13%	-23%
CCOc1ccc(C2=CC(c3cccc(Br)c3)n3c(nc4ccccc43)N2)cc1Cl (stereo not drawn)	-18%	-7%	-22%[10.9 µM]
[ClH+][Cu][ClH+].[Cu].[OH2+]c1ccc2ccccc2c1CN1CCCCC1.[OH2+]c1ccc2ccccc2c1CN1CCCCC1	/	/	-13%[10.9 µM]
CC(C)c1ccc2oc(-c3cccc(NC(=O)c4ccc5c(c4)OCCO5)c3)nc2c1	10µM*	?	-11%[10.9 µM]
COc1ccc(NC(=O)c2c(C)oc3ccc(O)c(CN4CCCC(C)C4)c23)cc1Cl (stereo not drawn)	32µM*	?	-2%[10.9 µM]
COc1ccc(O[C@H]2C=C[C@@H](c3ccccc3)O[C@@H]2CON=C(C)C)cc1	9%[9.22 µM]	6%[9.22 µM]	/
COc1ccc2nc(Nc3nc(C)c(CCC(C)C)c(=O)[nH]3)nc(C)c2c1	13%	18%	-9%
NCCCCCCNS(=O)(=O)c1cccc2c(Cl)cccc12	32µM*	-9%	?
COc1ccc(S(=O)(=O)Nc2ccc3c(c2)sc(=O)n3C)cc1Cl	?	-20%	-6%[10.9 µM]
COc1ccccc1N1CCN(c2ncnc3c2cnn3-c2cc(Cl)ccc2C)CC1	13µM*	?	-13%[10.9 µM]
CCc1ccc(NC(=O)CSc2nc3n[nH]c(C)c3c(=N)n2-c2ccc(C)cc2)cc1	20µM*	?	-15%[10.9 µM]
CCN(CC)C(=O)C1CCCN(c2ncnc3c2nc2n3CCCCC2)C1 (stereo not drawn)	/	-3%	/
Fc1cccc2sc(Nc3nnc(-c4ccccc4)o3)nc12	10µM*	16µM*	-51%
O=C(COc1ccccc1Cl)Nc1ccc2c(c1)OCCO2	?	?	-14%
COc1ccc(NC(=O)c2cnc[nH]2)cc1	13µM*	7.9µM*	-20%[10.9 µM]
SMILES	p53ts 39C tox	p53ts 32C kill	Imprint erasure
CCc1ccc2oc(C(=O)N(Cc3cccc(Cl)c3)Cc3ccco3)c(C)c2c1	-9%	2%	17%[10.9 µM]
COc1ccc(OC)c(NC(=O)c2oc(=O)c3ccccc3c2-c2ccccc2)c1	-16%	3%	-13%[10.9 µM]
COc1ccc(-c2cn3nc(SCC(=O)Nc4cc(C)cc(C)c4)ccc3n2)cc1	-29%	-16%	-12%[10.9 µM]
O=C(OCC1OC(OC(=O)c2cc(O)c(O)c(OC(=O)c3cc(O)c(O)c(O)c3)c2)[C@@H](OC(=O)c2cc(O)c(O)c(OC(=O)c3cc(O)c(O)c(O)c3)c2)C(OC(=O)c2cc(O)c(O)c(OC(=O)c3cc(O)c(O)c(O)c3)c2)C1OC(=O)c1cc(O)c(O)c(OC(=O)c2cc(O)c(O)c(O)c2)c1)c1cc(O)c(O)c(OC(=O)c2cc(O)c(O)c(O)c2)c1 (stereo partly drawn)	6.3µM*	10µM*	-83%
CC(=O)Nc1nnc(SCc2cc(=O)c3cccc(Cl)c3[nH]2)s1	6%	-8%	?
Cc1cc(C)cc(N2C(=O)CSC23C(=O)N(CC(=O)Nc2ccc(F)cc2F)c2ccccc23)c1 (stereo not drawn)	-5%	-5%	-9%[10.9 µM]
O=C(Nc1ccc2c(c1)OCO2)c1ccc(CN2CCOCC2)cc1	?	13µM*	-21%
[N-]=[N+]=NC[C@@H]1O[C@@H](n2cnc3c(N)ncnc32)[C@@H]2O[C@@H]21	-7%[9.22 µM]	1%[9.22 µM]	-6%[10.9 µM]
CCCCN(Cc1ccco1)C(=O)c1cc2c(s1)-c1c(C)cccc1OC2	?	?	17%[10.9 µM]
COc1ccc(Cn2c(CO)cnc2SCC(=O)NCc2ccco2)cc1	3%	4%	10%[10.9 µM]
Brc1ccc(-c2nc(-c3ccccn3)no2)o1	6.3µM*	7.9µM*	-95%
